Laboratory results reported in paper PMC7862700, “An all-to-all approach to the identification of sequence-specific readers for epigenetic DNA modifications on cytosine”.

What was measured:
Assay in all cases: DAPPL (digital affinity profiling via proximity ligation, sequencing); 10 mM Tris-HCl pH 7.5, 50 mM NaCl, 1 mM DTT, 4% glycerol, room temperature, 30 min; GST-TFs on glutathione beads, 16-mer random dsDNA library, 0.1% formaldehyde crosslink after washing; high values mean tight binding
Conditions in all cases: protein: recombinant; tags: N-terminal GST; dsDNA, one strand shown
FLI1 = target: T1, FLI1 (Homo sapiens, UniProt Q01543 1-452)
T1 sequence: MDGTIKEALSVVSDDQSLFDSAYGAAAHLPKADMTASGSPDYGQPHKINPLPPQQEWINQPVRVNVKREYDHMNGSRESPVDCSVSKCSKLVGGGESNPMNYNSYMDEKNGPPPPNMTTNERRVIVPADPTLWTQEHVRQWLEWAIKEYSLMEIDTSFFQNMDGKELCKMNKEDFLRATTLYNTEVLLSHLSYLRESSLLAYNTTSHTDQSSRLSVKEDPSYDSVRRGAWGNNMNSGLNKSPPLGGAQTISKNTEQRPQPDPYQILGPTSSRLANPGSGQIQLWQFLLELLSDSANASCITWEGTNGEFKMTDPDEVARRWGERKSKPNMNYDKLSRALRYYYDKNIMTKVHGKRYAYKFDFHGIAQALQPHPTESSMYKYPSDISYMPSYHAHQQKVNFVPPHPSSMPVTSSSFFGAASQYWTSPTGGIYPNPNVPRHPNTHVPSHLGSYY
Outline: (§1)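 Each value of binding signal is a hexamer's read frequency for a factor divided by the same hexamer's frequency in the tag-only sample. Barcoded, bead-captured GST fusions of human transcription factors made in yeast were pooled with that sample and incubated with 200 nmole of a random double-stranded 16-mer DNA library in Tris/NaCl/DTT/glycerol buffer at room temperature for 30 min. Washing, 0.1% formaldehyde crosslinking, proximity ligation, PCR and Illumina NextSeq500 sequencing followed.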

ELK1 = target: T2, ELK1 (Homo sapiens, UniProt P19419 1-428)
T2 sequence: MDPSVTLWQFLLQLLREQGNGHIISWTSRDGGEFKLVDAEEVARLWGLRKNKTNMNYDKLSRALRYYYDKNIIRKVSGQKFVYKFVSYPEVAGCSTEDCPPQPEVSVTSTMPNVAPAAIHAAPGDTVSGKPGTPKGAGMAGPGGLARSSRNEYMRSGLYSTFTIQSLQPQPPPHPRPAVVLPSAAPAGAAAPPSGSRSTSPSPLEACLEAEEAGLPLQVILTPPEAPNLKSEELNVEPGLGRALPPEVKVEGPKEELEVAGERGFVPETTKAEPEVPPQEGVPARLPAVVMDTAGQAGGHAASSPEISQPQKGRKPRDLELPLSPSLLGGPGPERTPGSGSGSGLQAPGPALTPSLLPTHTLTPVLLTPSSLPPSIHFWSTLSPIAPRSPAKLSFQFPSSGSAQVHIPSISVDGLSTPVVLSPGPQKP
Outline: as §1

GABPA = target: T3, GABPA (Homo sapiens, UniProt Q06546 1-454)
T3 sequence: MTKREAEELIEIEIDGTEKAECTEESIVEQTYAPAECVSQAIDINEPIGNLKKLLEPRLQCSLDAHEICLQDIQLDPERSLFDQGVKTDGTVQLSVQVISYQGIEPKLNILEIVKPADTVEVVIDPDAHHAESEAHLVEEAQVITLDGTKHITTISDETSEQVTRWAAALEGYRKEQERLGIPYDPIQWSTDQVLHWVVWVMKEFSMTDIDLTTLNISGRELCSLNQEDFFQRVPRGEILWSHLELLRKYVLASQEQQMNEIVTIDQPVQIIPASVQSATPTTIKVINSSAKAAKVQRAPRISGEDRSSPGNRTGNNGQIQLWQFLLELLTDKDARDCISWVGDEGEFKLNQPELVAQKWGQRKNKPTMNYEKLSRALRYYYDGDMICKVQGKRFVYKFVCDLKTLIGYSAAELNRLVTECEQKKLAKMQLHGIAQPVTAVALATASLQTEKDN
Outline: as §1

ERG = target: T4, ERG (Homo sapiens, UniProt P11308 1-479)
T4 sequence: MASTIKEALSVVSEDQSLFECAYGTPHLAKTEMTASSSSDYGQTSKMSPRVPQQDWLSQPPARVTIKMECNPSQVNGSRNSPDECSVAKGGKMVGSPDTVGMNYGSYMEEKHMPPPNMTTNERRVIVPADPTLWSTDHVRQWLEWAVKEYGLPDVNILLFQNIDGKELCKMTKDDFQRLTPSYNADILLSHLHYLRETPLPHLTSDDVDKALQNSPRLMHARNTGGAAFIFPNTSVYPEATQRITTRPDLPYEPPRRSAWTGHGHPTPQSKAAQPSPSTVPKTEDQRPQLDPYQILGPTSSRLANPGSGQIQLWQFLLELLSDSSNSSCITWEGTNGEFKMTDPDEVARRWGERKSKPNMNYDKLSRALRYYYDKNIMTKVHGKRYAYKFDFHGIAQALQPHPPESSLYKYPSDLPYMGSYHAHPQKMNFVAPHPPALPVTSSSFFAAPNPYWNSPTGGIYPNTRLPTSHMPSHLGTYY
Outline: as §1

ELF1 = ELF1 (Homo sapiens, UniProt P32519 1-619)
ELF1, sequence (P32519 whole entry): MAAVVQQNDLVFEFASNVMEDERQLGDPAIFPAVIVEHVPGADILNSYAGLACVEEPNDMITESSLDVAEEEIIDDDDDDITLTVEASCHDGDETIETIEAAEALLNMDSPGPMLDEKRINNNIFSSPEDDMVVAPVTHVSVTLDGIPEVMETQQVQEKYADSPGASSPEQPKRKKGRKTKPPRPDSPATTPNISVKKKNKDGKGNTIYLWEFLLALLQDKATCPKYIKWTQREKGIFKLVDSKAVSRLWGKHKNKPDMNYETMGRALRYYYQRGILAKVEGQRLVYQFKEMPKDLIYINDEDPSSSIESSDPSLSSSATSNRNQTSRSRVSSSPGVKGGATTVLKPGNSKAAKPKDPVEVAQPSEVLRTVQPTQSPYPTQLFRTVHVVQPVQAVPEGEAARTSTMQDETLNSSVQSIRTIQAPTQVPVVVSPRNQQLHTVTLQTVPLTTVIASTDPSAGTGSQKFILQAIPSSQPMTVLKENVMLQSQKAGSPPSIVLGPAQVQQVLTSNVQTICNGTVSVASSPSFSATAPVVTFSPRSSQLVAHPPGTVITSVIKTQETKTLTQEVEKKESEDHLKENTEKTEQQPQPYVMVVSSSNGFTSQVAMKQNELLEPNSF
Outline: as §1

EHF = target: T5, EHF (Homo sapiens, UniProt Q9NZC4 1-300)
T5 sequence: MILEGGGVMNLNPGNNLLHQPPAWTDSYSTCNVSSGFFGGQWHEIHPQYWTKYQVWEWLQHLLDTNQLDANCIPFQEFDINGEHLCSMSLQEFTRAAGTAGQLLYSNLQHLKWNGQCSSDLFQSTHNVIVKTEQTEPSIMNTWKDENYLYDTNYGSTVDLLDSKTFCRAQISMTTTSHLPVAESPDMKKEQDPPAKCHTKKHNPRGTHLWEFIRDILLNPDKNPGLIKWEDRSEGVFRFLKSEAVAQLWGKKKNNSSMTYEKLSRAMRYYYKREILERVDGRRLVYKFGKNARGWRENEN
Outline: as §1

SPI1 = SPI1 (Homo sapiens, UniProt P17947 1-270)
Outline: as §1

SPIB = SPIB (Homo sapiens, UniProt Q01892 1-262)
SPIB, sequence (Q01892 whole entry): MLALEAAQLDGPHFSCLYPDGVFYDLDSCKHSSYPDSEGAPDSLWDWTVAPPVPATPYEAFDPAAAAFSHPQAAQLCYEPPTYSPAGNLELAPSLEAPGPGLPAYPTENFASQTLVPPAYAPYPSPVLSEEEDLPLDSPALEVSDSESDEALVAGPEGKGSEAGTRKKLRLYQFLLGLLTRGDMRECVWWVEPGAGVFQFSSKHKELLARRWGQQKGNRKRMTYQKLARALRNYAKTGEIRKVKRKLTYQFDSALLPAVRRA
Outline: as §1

ELK3 = target: T6, ELK3 (Homo sapiens, UniProt P41970 1-407)
T6 sequence: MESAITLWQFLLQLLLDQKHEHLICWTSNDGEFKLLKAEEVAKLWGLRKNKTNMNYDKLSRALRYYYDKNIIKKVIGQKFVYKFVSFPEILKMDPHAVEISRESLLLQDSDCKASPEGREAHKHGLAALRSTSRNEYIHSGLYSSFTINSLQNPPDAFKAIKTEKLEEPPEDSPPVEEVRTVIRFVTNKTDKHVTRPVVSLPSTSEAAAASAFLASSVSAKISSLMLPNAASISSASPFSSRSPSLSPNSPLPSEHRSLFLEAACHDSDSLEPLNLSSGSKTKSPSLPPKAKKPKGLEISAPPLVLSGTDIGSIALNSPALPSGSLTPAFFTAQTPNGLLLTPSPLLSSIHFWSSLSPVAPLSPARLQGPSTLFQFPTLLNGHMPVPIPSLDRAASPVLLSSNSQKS
Outline: as §1

Sequence | binding signal (FLI1) | binding signal (ELK1) | binding signal (GABPA) | binding signal (ERG) | binding signal (ELF1) | binding signal (EHF) | binding signal (SPI1) | binding signal (SPIB) | binding signal (ELK3)
GTTATT | 1.16 fold enrichment (6-mer frequency, TF over GST control) | 1.23 fold enrichment (6-mer frequency, TF over GST control) | 1.17 fold enrichment (6-mer frequency, TF over GST control) | 1.15 fold enrichment (6-mer frequency, TF over GST control) | 1.05 fold enrichment (6-mer frequency, TF over GST control) | 1.08 fold enrichment (6-mer frequency, TF over GST control) | 1.28 fold enrichment (6-mer frequency, TF over GST control) | 1.09 fold enrichment (6-mer frequency, TF over GST control) | 1.23 fold enrichment (6-mer frequency, TF over GST control)
GGCTCC | 1.33 fold enrichment (6-mer frequency, TF over GST control) | 1.29 fold enrichment (6-mer frequency, TF over GST control) | 1.44 fold enrichment (6-mer frequency, TF over GST control) | 1.35 fold enrichment (6-mer frequency, TF over GST control) | 1.3 fold enrichment (6-mer frequency, TF over GST control) | 1.31 fold enrichment (6-mer frequency, TF over GST control) | 1.22 fold enrichment (6-mer frequency, TF over GST control) | 1.39 fold enrichment (6-mer frequency, TF over GST control) | 1.27 fold enrichment (6-mer frequency, TF over GST control)
CACAAG | 1.2 fold enrichment (6-mer frequency, TF over GST control) | 1.17 fold enrichment (6-mer frequency, TF over GST control) | 1.15 fold enrichment (6-mer frequency, TF over GST control) | 1.09 fold enrichment (6-mer frequency, TF over GST control) | 1.18 fold enrichment (6-mer frequency, TF over GST control) | 1.14 fold enrichment (6-mer frequency, TF over GST control) | 1.12 fold enrichment (6-mer frequency, TF over GST control) | 1.13 fold enrichment (6-mer frequency, TF over GST control) | 1.16 fold enrichment (6-mer frequency, TF over GST control)
TCGCTA | 1.17 fold enrichment (6-mer frequency, TF over GST control) | 1.09 fold enrichment (6-mer frequency, TF over GST control) | 1.24 fold enrichment (6-mer frequency, TF over GST control) | 1.07 fold enrichment (6-mer frequency, TF over GST control) | 1.11 fold enrichment (6-mer frequency, TF over GST control) | 1.02 fold enrichment (6-mer frequency, TF over GST control) | 1.04 fold enrichment (6-mer frequency, TF over GST control) | 1.05 fold enrichment (6-mer frequency, TF over GST control) | 1.23 fold enrichment (6-mer frequency, TF over GST control)
GACTCT | 1.3 fold enrichment (6-mer frequency, TF over GST control) | 1.28 fold enrichment (6-mer frequency, TF over GST control) | 1.37 fold enrichment (6-mer frequency, TF over GST control) | 1.34 fold enrichment (6-mer frequency, TF over GST control) | 1.37 fold enrichment (6-mer frequency, TF over GST control) | 1.27 fold enrichment (6-mer frequency, TF over GST control) | 1.2 fold enrichment (6-mer frequency, TF over GST control) | 1.37 fold enrichment (6-mer frequency, TF over GST control) | 1.2 fold enrichment (6-mer frequency, TF over GST control)
ATCGAT | 1.16 fold enrichment (6-mer frequency, TF over GST control) | 1.1 fold enrichment (6-mer frequency, TF over GST control) | 1.19 fold enrichment (6-mer frequency, TF over GST control) | 1.15 fold enrichment (6-mer frequency, TF over GST control) | 1.15 fold enrichment (6-mer frequency, TF over GST control) | 1.19 fold enrichment (6-mer frequency, TF over GST control) | 1.21 fold enrichment (6-mer frequency, TF over GST control) | 1.12 fold enrichment (6-mer frequency, TF over GST control) | 1.1 fold enrichment (6-mer frequency, TF over GST control)
CTACCT | 1.37 fold enrichment (6-mer frequency, TF over GST control) | 1.46 fold enrichment (6-mer frequency, TF over GST control) | 1.35 fold enrichment (6-mer frequency, TF over GST control) | 1.43 fold enrichment (6-mer frequency, TF over GST control) | 1.35 fold enrichment (6-mer frequency, TF over GST control) | 1.46 fold enrichment (6-mer frequency, TF over GST control) | 1.45 fold enrichment (6-mer frequency, TF over GST control) | 1.4 fold enrichment (6-mer frequency, TF over GST control) | 1.44 fold enrichment (6-mer frequency, TF over GST control)
TTTAGC | 1.04 fold enrichment (6-mer frequency, TF over GST control) | 1.05 fold enrichment (6-mer frequency, TF over GST control) | 1.2 fold enrichment (6-mer frequency, TF over GST control) | 1.16 fold enrichment (6-mer frequency, TF over GST control) | 1.19 fold enrichment (6-mer frequency, TF over GST control) | 1.12 fold enrichment (6-mer frequency, TF over GST control) | 1.05 fold enrichment (6-mer frequency, TF over GST control) | 1.14 fold enrichment (6-mer frequency, TF over GST control) | 1.09 fold enrichment (6-mer frequency, TF over GST control)
